S-ASM inh – inhibitors of human secretory acid sphingomyelinase; P17405; placental ASM, HMU-PC fluorogenic substrate, 60 min; Potency, µM (series often up to 57.5 µM), hits mostly inhibitors; actives 0.006% (n = 340,000); AID 504937
Target sequence (P17405 47-631 limits assumed): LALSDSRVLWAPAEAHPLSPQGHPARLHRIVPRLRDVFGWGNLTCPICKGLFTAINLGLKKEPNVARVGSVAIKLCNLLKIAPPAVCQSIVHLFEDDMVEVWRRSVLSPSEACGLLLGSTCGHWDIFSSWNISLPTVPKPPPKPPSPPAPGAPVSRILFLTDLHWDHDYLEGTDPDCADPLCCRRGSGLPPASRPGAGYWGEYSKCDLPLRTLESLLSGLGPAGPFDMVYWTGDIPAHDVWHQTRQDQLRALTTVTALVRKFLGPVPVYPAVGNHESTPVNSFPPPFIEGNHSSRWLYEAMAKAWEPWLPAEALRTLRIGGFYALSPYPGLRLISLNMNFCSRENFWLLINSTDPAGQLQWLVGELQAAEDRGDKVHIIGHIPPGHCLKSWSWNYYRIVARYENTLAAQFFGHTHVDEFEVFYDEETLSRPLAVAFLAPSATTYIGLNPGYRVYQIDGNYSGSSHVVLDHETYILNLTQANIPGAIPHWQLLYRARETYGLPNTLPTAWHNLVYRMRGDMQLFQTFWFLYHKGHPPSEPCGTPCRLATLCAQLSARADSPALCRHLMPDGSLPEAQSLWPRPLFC
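HMU-PC0 cleavage (9 uM final) by human placental ASM, 60 min at 37 °C following 10 min compound exposure at RT; stopped at pH 10, fluorescence Ex 386/Em 447 nm.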
TDP1 cell noCPT – qHTS for Inhibitors of human tyrosyl-DNA phosphodiesterase 1 (TDP1): qHTS in cells in absence of CPT; AID 686978, 2013; DT40 Tdp1-/- hTDP1 cells, no CPT, ATP luminescence, 48 h; actives 15% (n = 420,000); Potency, µM (top dose mostly 46.2 µM), usual class: inhibitors; also: nearly all actives have a fitted effect of over 55% in size
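No-CPT arm: Tdp1-/-;hTDP1 DT40 cells (400/well) plus compounds, incubated ≥48 hr at 37 °C. Readout CellTiter-Glo luminescence.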
IL-1B inflam inh – blocks inflammasome-driven IL-1 beta release | AID 743279 | actives 4.7% (n = 360,000) | THP-1 LPS/ATP IL-1B secretion, AlphaLISA, 16 h; active compounds read low | activity change, % at 57.5 µM; in the data active = activity change below about -50%; inconclusive = mostly about -30% to -49%
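THP-1 cells pretreated 1 hr with compounds (up to 57.5 uM final), then stimulated with LPS (250 ng/mL final) plus ATP (1.25 mM final); secreted IL-1B measured by AlphaLISA after 16 hr, decreased signal indicating inhibition.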
DT40 TDP1 CPT – DT40-hTDP1 cell growth loss with CPT; chicken DT40 Tdp1-/-;hTDP1 cells + 20 nM CPT, ATP luminescence, 48 h; Potency, µM (top dose mostly 46.2 µM), actives largely listed as inhibitors; actives 12% (n = 420,000); AID 686979; also: nearly all actives have a fitted effect of over 55% in size
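Chicken DT40 Tdp1-/- cells complemented with human TDP1, 400 cells/well, exposed to compounds plus 20 nM camptothecin for at least 48 h at 37 C; viability read as ATP content by CellTiter-Glo luminescence.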
HepG2 tox-1 – HepG2 cytotoxicity, counter-screen for TGF-b inhibitors; HepG2 CAGA-GFP viability, ATP luminescence, 18 h; Potency, µM (top dose mostly 46.1 µM), actives largely listed as cytotoxic; actives 0.76% (n = 410,000); AID 588856
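CellTiter-Glo luminescence gave cytotoxicity after 18 hours at 37 degrees C. The cells were HepG2 CAGA-GFP in 1% FBS DMEM, stimulated with 500 pg/mL TGF-beta after compound addition. %Activity was normalised to no-cell wells (complete cell-killing) and DMSO (no toxicity), and curves were fitted and classified.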
TGFb SMAD3 inh – inhibitors of TGF-b signaling; HepG2 CAGA-GFP TGF-b/SMAD3 reporter, GFP fluorescence, 18 h; TGF-beta stimulated, 500 pg/mL final; Potency, µM (highest dose often 46.1 µM), hits mostly inhibitors; actives 1.2% (n = 410,000); AID 588855; also: nearly all actives have a fitted effect of over 65% in size
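HEPG2 CAGA-GFP cells (1000/well, DMEM with 1% FBS) were pre-incubated 2 h at 37 degrees C, given compound by pin tool, then stimulated with TGF-beta at 500 pg/mL final for 18 h before per-cell GFP fluorescence imaging.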
TGFb confirm – TGF-b pathway inhibition, cherry-pick retest. shares compounds with TGFb SMAD3 inh. HepG2 CAGA-GFP TGF-b reporter, GFP fluorescence, 18 h; cells stimulated with TGF-beta, 500 pg/mL. Potency, µM (series often up to 46.1 µM), usual class: inhibitors. actives 63% (n = 1,600). AID 720534; also: nearly all actives have a fitted effect of over 65% in size
HepG2 tox-2 – counter-screen for TGF-b inhibitors: cytotoxicity in HepG2 cells | shares compounds with TGFb SMAD3 inh | HepG2 CAGA-GFP viability, ATP luminescence, 18 h; cells stimulated with TGF-beta, 500 pg/mL | Potency, µM (doses to about 46.1 µM), most hits filed as inhibitors | actives 27% (n = 1,600) | AID 720535; also: nearly all actives have a fitted effect of over 70% in size
CCL64 TGFb inh – blocks TGF-b signaling in CCL64 reporter cells. shares compounds with TGFb SMAD3 inh. CCL64 CAGA-GFP reporter, TGF-b stimulated, GFP fluorescence, 18 h. Potency, µM (titrated, usually from 46.1 µM), actives largely listed as inhibitors. actives 41% (n = 1,600); also: nearly all actives have a fitted effect of over 65% in size
TGFb COP inh – blocks TGF-b signaling in HepG2 COP reporter; Potency, µM (series often up to 46.1 µM), actives largely listed as inhibitors; HepG2 COP-GFP TGF-b reporter, GFP fluorescence, 18 h; cells stimulated by added recombinant TGF-beta; actives 3% (n = 1,600); shares compounds with TGFb SMAD3 inh; also: nearly all actives have a fitted effect of over 70% in size
Each line names hits and unclear results; the compound was inactive in the other large screens (follow-up assays come after a bar, where shown). Compounds with a hit are over-represented: about 19% of the library has one in this group of screens. Unless noted, calls follow the shape of the dose curve; as a rule, active = well fitted curve in the direction sought with a large enough effect; inconclusive = small, poorly fitted or top-dose-only effect, or another doubt; inactive = no such curve, though single readings can be large; an effect the other way counts as inactive or inconclusive.

Cc1cccnc1NC1=NCC(C)S1 (stereo unspecified)	none
C[n+]1cccc(C(=O)NCC2CCCO2)c1 (stereo unspecified)	TGFb SMAD3 inh inconclusive
O=C(Nc1ccc(N2CCOCC2)cc1)C1CCN(S(=O)(=O)c2cccc(C(F)(F)F)c2)CC1	TDP1 cell noCPT inconclusive, DT40 TDP1 CPT inconclusive (no result: S-ASM inh)
O=Cc1cn(Cc2ccccc2F)c2ccccc12	TDP1 cell noCPT 15µM, IL-1B inflam inh inconclusive, DT40 TDP1 CPT 21µM, TGFb SMAD3 inh 0.89µM | TGFb confirm 0.46µM | HepG2 tox-2 1µM | CCL64 TGFb inh inactive | TGFb COP inh inactive
CC[C@H]1CN2CCc3cc(OC)c(OC)cc3C2C[C@@H]1C[C@H]1NCCc2cc(OC)c(OC)cc21 (stereo partly specified)	TDP1 cell noCPT 0.0082µM, IL-1B inflam inh -108, DT40 TDP1 CPT 0.13µM | TGFb confirm 0.052µM | HepG2 tox-2 2.9µM | CCL64 TGFb inh 0.073µM | TGFb COP inh inactive
COc1ccc(-c2nc3ccccc3c(=O)o2)cc1	none
